Experimental data taken from paper PMC7862700, “An all-to-all approach to the identification of sequence-specific readers for epigenetic DNA modifications on cytosine”.

Legend:
Assay in all cases: DAPPL (digital affinity profiling via proximity ligation, sequencing); 10 mM Tris-HCl pH 7.5, 50 mM NaCl, 1 mM DTT, 4% glycerol, room temperature, 30 min; GST-TFs on glutathione beads, 16-mer random dsDNA library, 0.1% formaldehyde crosslink after washing; high values mean tight binding
FEV = target: T1, FEV (Homo sapiens, UniProt Q99581 1-238); conditions: protein: recombinant; tags: N-terminal GST; dsDNA, one strand shown
T1 sequence: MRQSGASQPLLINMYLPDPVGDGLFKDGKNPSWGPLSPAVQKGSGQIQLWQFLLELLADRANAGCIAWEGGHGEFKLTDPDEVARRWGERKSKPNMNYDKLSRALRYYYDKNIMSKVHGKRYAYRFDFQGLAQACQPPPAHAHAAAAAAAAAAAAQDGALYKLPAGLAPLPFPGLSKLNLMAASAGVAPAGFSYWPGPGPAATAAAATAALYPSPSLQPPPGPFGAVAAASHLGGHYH
Outline: (§1)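 Sequencing on an Illumina NextSeq500 followed washing, crosslinking with 0.1% formaldehyde, proximity ligation (BsaI/T4 ligase, 1 h, 37 °C) and PCR amplification of pools that had been incubated for 30 min at room temperature with 200 nmole of a random double-stranded 16-mer DNA library in Tris/NaCl/DTT/glycerol buffer. Each pool held DNA-barcoded human transcription factors, expressed in yeast as GST fusions and captured on glutathione beads, plus a tag-only sample. Binding signal is a hexamer's read frequency for a factor divided by its frequency in the tag-only sample.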

ETV5 = ETV5 (Homo sapiens, UniProt P41161 1-510); conditions: protein: recombinant; tags: N-terminal GST; dsDNA, one strand shown
ETV5, sequence (P41161 whole entry): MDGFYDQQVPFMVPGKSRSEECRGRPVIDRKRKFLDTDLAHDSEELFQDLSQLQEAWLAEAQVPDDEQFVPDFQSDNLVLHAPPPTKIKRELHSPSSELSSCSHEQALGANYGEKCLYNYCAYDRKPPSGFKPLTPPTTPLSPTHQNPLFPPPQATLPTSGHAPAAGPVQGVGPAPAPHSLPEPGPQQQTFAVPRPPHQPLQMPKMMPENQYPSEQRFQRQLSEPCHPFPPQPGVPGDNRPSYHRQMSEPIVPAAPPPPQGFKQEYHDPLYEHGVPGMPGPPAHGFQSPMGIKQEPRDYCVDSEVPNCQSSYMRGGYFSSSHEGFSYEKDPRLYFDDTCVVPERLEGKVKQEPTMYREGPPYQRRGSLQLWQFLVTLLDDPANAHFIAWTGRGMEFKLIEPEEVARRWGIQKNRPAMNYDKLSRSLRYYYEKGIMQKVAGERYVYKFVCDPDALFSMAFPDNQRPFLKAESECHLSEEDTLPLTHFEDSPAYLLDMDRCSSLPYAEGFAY
Outline: as §1

HSF1 = HSF1 (Homo sapiens, UniProt Q00613 1-529); conditions: protein: recombinant; tags: N-terminal GST; chain copies: 3; dsDNA, one strand shown
HSF1, sequence (Q00613 whole entry): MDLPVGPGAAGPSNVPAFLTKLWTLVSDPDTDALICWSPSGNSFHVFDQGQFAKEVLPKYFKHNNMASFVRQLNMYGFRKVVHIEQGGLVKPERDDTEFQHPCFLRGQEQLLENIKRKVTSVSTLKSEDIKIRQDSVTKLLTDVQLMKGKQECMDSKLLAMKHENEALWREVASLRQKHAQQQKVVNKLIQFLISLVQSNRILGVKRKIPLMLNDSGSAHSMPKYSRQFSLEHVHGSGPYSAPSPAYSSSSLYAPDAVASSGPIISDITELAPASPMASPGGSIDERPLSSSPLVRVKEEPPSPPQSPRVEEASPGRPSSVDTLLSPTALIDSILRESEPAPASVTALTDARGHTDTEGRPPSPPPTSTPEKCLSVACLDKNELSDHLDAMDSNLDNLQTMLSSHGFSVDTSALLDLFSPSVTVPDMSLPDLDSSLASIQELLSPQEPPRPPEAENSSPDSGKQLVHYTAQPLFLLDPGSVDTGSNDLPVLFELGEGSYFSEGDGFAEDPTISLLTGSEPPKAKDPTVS
Outline: as §1

SPIC = target: T2, SPIC (Homo sapiens, UniProt Q8N5J4 1-248); conditions: protein: recombinant; tags: N-terminal GST; dsDNA, one strand shown
T2 sequence: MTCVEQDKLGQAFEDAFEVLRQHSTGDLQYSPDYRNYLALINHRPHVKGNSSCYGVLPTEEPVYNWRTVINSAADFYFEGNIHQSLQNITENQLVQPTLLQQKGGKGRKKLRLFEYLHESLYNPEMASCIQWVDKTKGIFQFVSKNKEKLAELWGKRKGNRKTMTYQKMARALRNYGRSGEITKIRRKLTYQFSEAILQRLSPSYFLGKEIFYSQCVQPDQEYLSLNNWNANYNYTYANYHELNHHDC
Outline: as §1

ELF4 = ELF4 (Homo sapiens, UniProt Q99607 1-663); conditions: protein: recombinant; tags: N-terminal GST; dsDNA, one strand shown
ELF4, sequence (Q99607 whole entry): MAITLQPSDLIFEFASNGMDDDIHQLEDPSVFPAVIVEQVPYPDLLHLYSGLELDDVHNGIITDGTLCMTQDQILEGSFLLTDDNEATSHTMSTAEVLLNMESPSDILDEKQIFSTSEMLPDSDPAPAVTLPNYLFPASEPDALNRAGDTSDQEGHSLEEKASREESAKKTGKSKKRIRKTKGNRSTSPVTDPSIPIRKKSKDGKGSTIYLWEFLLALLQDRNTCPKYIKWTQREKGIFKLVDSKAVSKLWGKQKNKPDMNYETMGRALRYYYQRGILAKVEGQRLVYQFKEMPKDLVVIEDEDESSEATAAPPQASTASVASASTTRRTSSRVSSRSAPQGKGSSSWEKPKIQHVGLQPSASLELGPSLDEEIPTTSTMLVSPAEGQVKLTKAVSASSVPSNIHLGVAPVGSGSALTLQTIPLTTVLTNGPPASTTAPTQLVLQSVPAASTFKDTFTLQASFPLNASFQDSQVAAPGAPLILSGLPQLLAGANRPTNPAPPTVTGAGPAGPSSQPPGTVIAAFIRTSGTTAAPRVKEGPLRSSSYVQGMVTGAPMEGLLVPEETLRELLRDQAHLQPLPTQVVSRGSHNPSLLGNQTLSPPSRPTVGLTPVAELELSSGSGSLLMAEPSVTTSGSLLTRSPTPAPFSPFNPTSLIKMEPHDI
Outline: as §1

ELK4 = target: T3, ELK4 (Homo sapiens, UniProt P28324-2 1-405); conditions: protein: recombinant; tags: N-terminal GST; dsDNA, one strand shown
T3 sequence: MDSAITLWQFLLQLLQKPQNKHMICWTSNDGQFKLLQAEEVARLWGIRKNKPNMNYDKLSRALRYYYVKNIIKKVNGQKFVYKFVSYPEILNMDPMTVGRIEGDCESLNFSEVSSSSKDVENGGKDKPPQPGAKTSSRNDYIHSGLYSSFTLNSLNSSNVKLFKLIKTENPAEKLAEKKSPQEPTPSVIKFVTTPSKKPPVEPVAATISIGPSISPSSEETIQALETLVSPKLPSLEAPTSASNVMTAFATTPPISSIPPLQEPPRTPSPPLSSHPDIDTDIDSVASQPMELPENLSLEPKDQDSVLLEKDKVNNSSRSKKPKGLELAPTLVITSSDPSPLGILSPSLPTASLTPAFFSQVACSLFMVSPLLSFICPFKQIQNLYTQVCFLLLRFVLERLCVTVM
Outline: as §1

ETV2 = target: T4, ETV2 (Homo sapiens, UniProt O00321 1-342); conditions: protein: recombinant; tags: N-terminal GST; dsDNA, one strand shown
T4 sequence: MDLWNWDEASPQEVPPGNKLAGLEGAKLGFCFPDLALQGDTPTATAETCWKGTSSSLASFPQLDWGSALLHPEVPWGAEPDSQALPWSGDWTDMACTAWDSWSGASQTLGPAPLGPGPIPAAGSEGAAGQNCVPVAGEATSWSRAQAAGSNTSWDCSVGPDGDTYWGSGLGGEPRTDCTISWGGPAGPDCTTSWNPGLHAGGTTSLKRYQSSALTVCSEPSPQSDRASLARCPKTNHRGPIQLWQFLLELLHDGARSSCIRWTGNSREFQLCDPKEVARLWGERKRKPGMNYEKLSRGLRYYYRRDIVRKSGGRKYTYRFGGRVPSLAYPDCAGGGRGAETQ
Outline: as §1

ELF3 = target: T5, ELF3 (Homo sapiens, UniProt P78545 1-371); conditions: protein: recombinant; tags: N-terminal GST; dsDNA, one strand shown
T5 sequence: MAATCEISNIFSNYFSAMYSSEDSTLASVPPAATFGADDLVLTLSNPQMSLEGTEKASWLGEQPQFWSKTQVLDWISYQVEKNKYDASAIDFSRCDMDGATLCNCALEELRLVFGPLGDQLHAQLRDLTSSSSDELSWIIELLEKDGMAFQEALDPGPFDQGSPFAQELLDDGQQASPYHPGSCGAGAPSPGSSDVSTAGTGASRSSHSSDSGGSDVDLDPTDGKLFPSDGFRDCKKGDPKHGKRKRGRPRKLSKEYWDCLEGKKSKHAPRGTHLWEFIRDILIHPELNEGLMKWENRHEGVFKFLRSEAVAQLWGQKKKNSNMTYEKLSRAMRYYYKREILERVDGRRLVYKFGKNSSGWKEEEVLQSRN
Outline: as §1

CRX = CRX (Homo sapiens, UniProt O43186 1-299); conditions: protein: recombinant; tags: N-terminal GST; dsDNA, one strand shown
CRX, sequence (O43186 whole entry): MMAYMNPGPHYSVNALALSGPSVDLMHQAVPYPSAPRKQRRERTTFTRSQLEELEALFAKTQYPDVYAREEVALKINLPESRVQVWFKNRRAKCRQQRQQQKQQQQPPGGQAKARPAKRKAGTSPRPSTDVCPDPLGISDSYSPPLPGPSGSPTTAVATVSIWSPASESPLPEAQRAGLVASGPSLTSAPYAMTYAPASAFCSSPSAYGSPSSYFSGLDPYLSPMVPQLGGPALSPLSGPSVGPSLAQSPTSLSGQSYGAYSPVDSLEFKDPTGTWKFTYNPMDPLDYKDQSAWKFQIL
Outline: as §1

ETV1 = ETV1 (Homo sapiens, UniProt P50549 1-477); conditions: protein: recombinant; tags: N-terminal GST; dsDNA, one strand shown
ETV1, sequence (P50549 whole entry): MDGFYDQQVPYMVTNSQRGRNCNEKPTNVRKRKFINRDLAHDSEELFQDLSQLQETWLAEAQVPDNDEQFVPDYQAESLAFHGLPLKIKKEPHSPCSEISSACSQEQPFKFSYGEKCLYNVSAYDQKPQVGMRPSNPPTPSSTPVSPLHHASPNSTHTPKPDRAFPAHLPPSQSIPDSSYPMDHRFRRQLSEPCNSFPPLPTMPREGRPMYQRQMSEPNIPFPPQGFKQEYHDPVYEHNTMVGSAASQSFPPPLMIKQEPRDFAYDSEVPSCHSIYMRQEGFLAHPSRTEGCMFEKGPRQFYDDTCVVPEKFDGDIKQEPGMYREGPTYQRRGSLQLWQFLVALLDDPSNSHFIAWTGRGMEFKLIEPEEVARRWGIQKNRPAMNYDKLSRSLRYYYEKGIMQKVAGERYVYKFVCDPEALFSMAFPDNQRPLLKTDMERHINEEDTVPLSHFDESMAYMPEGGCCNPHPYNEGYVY
Outline: as §1

GACTCC
binding signal (FEV): 1.32 fold enrichment (6-mer frequency, TF over GST control) | binding signal (ETV5): 1.27 fold enrichment (6-mer frequency, TF over GST control) | binding signal (HSF1): 1.05 fold enrichment (6-mer frequency, TF over GST control) | binding signal (SPIC): 1.34 fold enrichment (6-mer frequency, TF over GST control) | binding signal (ELF4): 1.43 fold enrichment (6-mer frequency, TF over GST control) | binding signal (ELK4): 1.12 fold enrichment (6-mer frequency, TF over GST control) | binding signal (ETV2): 1.26 fold enrichment (6-mer frequency, TF over GST control) | binding signal (ELF3): 1.25 fold enrichment (6-mer frequency, TF over GST control) | binding signal (CRX): 1.02 fold enrichment (6-mer frequency, TF over GST control) | binding signal (ETV1): 1.29 fold enrichment (6-mer frequency, TF over GST control)
